Source: PubChem BioAssay

assay: forskolin-driven CRE-LacZ activity in PC12 – cell-based, CRE-LacZ reporter, forskolin-stimulated, primary screen (AID 1146); conditions: luminescence, 4.5 h, higher = more signal, called active from +8 up or from −8 down;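 note: PC12 cells with 6xCRE LacZ reporter stimulated by forskolin 10 µM; beta-galactosidase reporter signal reflecting CREB driven transcription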

z-score, inactive:
CN(C)C(=O)[C@]1(Cc2ccccc2N=[N+]=[N-])N=C(c2ccc(OCCCO)cc2)O[C@@H]1c1ccccc1 -2.15
CCCCCC1=C2CNC(CCC)(C(=O)OC)C=C2C(C)C1=O (stereo not given) 0.974
COCCOC(=O)N1C(=O)[C@@]2(c3cc(C#CCCO)ccc31)[C@H](C(=O)N1CCc3cc(OC)c(OC)cc3C1)[C@H]1C(=O)O[C@H](c3ccccc3)[C@H](c3ccccc3)N1[C@@H]2c1ccc(O)cc1 -0.742
O=C(NCc1ccccc1)[C@@]1(Cc2ccccc2)N=C(c2ccc(OCCCO)cc2)O[C@H]1c1ccccc1 -0.413
CC(C)c1ccc(NN2C(C(O)c3cc(C(F)(F)F)cc(C(F)(F)F)c3)C=CC3C(=O)N(c4ccccc4)C(=O)C32)cc1 (stereo not given) 0.849
CN1C(=O)[C@]2(Cc3ccccc3)N=C(c3ccc(OCCCO)cc3)O[C@@H]2c2ccccc21 -1.12
CC(C)(C)OC(=O)CC[C@]1(C(=O)NCC(O)CO)COC(c2ccc(OCCCO)cc2)=N1 (stereo not given in full) -0.0431
CCOC(=O)C[C@H]1[C@H](OC(=O)c2cc3ccccc3oc2=O)[C@@H](NC(=O)Cc2ccc(OC)cc2)c2cc(OCCCO)ccc2N1C(=O)c1ccccc1 -0.27
COc1ccc(CCNC(=O)[C@@]2(Sc3ccc(C)cc3)CC(=O)N(C3CCCCC3)[C@@H]2c2ccc(CO)cc2I)cc1 1.19
COc1ccc(C(=O)O[C@H]2CC[C@]3(C)C4=C(CCC3C2(C)C)[C@]2(C)CC[C@H]([C@H](C)CCCC(C)C)[C@@]2(C)CC4)cc1 (stereo not given in full) -0.634
CCOC(=O)C[C@H]1[C@H](OC(=O)Cc2ccc3c(c2)OCO3)[C@@H](NC(=O)c2ccc3ccccc3c2)c2cc(OCCCO)ccc2N1C(=O)c1ccccc1 0.005
CCN(CC)c1ccc(N2CC=CC34O[C@@H]5/C=C\CCCOC(=O)C5[C@H]3C(=O)N(CCO)[C@@H]4C2=O)cc1 (stereo not given in full) -0.462
C=CCNC(=O)[C@@H]1[C@H]2C(=O)O[C@H](c3ccccc3)[C@H](c3ccccc3)N2[C@H](c2ccccc2OCCO)[C@@]12C(=O)N(C(=O)OCCOC)c1ccc(C#CCNC(N)=O)cc12 0.447
O=C1C[C@]2(c3ccc([N+](=O)[O-])cc3)C(=O)N(CCN3CCOCC3)c3cc(CO)ccc3[C@H]2N1C1CCCCC1 0.254
CN1C(=O)C2C=CC(C(O)C3CC=CCC3)N(NC(=O)OC(C)(C)C)C2C1=O (stereo not given) 0.257
COCCCNC(=O)C1N=C(c2ccc(OCCCO)cc2)N(c2ccccc2)O1 (stereo not given) 0.72
C=C(COC)/C(=C/C[C@H](OC(=O)c1ccncc1)c1ccc(OCCO)cc1)c1cnc2ccccc2c1 -0.073
C=CC[C@@]1(C(=O)N(C)C)N=C(c2ccc(OCCCO)cc2)O[C@@H]1c1ccccc1N=[N+]=[N-] -0.825
C=CCOC(=O)[C@H]1[C@@H]2C(=O)O[C@@H](c3ccccc3)[C@@H](c3ccccc3)N2[C@@H](c2ccc(OCCOC(=O)[C@@H]3C[C@@H]4C(=O)N[C@@H](CCCC[N+](C)(C)C)C(=O)N4[C@@H]3c3ccc(O)cc3)cc2)[C@]12C(=O)Nc1ccccc12 -1.48
O=C1NC(=O)C2C1C=CC(C(O)c1cccc3ccccc13)N2Nc1ccccn1 (stereo not given) -0.285
COc1ccc(C(=O)Nc2cccc(CN3C(=O)[C@]4(O[C@H](CCO)[C@@H]([Si](C)(C)c5ccc(OC)cc5)[C@@H]4C)c4ccccc43)c2)cc1 -1.29
COC(=O)c1c(CC[C@@H](CO)NC(=O)N2CCC[C@H]2Cn2cc(-c3ccccn3)nn2)oc(C(C)=O)c1C(=O)OC -0.0037
C=CCN1C(=O)[C@]2(O[C@H](CCO)[C@@H]([Si](C)(C)c3ccc(OC)cc3)[C@@H]2C)c2cc(N3C(=O)c4cccc5cccc3c45)ccc21 -2.47
O=C(NCc1ccccc1)[C@@]1(CCS(=O)(=O)c2ccccc2)N=C(c2ccc(OCCCO)cc2)O[C@H]1c1ccccc1 -0.516
CC(C)C(=C=CC[C@@H](O)c1ccccc1OCCO)CCO -0.366
O=C(NCC(F)(F)F)[C@@H]1c2ccccc2C(=O)N(C2CCCCC2)[C@H]1c1ccc(CO)cc1 -0.258
CN1C(=O)C2C=CC(C(O)c3cccs3)N(Nc3ccccc3)C2C1=O (stereo not given) 0.711
COc1cc2c(cc1O)C(C1CC1)N(Cc1cc3c(cc1Br)OCO3)CC2 (stereo not given) 4.34
COCCOC(=O)N1C(=O)[C@@]2(c3cc(C#CCCO)ccc31)[C@H](c1ccc(OCCO)cc1)N1[C@H](c3ccccc3)[C@H](c3ccccc3)OC(=O)[C@H]1[C@@H]2C(=O)N1CCN(c2ncccn2)CC1 0.653
O=C1O[C@H](c2ccccc2)[C@H](c2ccccc2)N2[C@H]1[C@@H](C(=O)NC[C@H](O)c1ccccc1)[C@]1(C(=O)Nc3ccccc31)[C@H]2c1ccc(OCCO)cc1 -0.499
O=C1c2ccccc2[C@](Cc2ccccc2I)(C(=O)NC2CC2)[C@H](c2ccc(CO)cc2)N1C1CCCCC1 0.424
CC(=O)NCCCC[C@@H]1NC(=O)[C@@H]2C[C@H](C(=O)NCCCCCCNC(=O)CS)[C@H](c3cccc(OCCO)c3)N2C1=O -0.67
COCCOC(=O)N1C(=O)[C@@]2(c3cc(C#CC4=CCCCC4)ccc31)[C@H](C(=O)N1CCc3cc(OC)c(OC)cc3C1)[C@H]1C(=O)O[C@H](c3ccccc3)[C@H](c3ccccc3)N1[C@@H]2c1ccc(OCCO)cc1 -0.381
COCCOC(=O)N1C(=O)[C@@]2(c3cc(C#CC4=CCCCC4)ccc31)[C@H](C(=O)Nc1nc3ccccc3s1)[C@H]1C(=O)O[C@H](c3ccccc3)[C@H](c3ccccc3)N1[C@@H]2c1ccccc1OCCO -1.09
COc1ccc(C(O)C2C=CC3C(=O)N(c4ccccc4)C(=O)C3N2Nc2ccc(C(C)C)cc2)cc1OCc1ccccc1 (stereo not given) -0.465
